Screening results: PubChem, The Scripps Research Institute Molecular Screening Center
PME-1 inh = PME-1 (human) inhibition | Q9Y570 | recombinant PME-1, FP-Rh probe fluorescence polarization | inhibition, % at 5.9 µM | 0.53% of 320,000 active | AID 2130;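 active = inhibition above the campaign mean of all compounds plus 3 SD, cut at about 26% in these data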;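 note: competitive labeling of PME-1 active site by serine hydrolase directed probe; 0% = PME-1 with DMSO and 100% = wells lacking PME-1 enzyme; inhibitors block probe labeling so polarization falls and inhibition rises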
LYPLA1 counter = LYPLA1 (human) inhibition in PME1 counter-screen; O75608; recombinant LYPLA1, FP-Rh probe fluorescence polarization; inhibition, % at 5.9 µM; 0.16% of 320,000 active; AID 2174;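 active = inhibition above the mean of all tested compounds plus 3 SD, set per campaign, cut at about 14% in these data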;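 note: inhibitors block serine hydrolase probe labeling of LYPLA1 so polarization falls; 0% = enzyme with DMSO and 100% = wells lacking LYPLA1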
PP5 primary = inhibitors of human protein phosphatase 5 (PP5); inhibition, % at 6.7 µM; purified PP5c, OMFP substrate fluorescence; P53041; 0.18% of 320,000 active;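 active = inhibition above the campaign's mean inhibition across all tested compounds plus 3 SD, cut at about 9.5% in these data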;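 note: 0% = DMSO only and 100% = 100 µM cantharidin control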
PP1 counter = PP1-alpha (human) inhibition in PP5 counter-screen; purified PP1alpha, OMFP fluorescence; inhibition, % at 6.7 µM; 0.9% of 320,000 active; AID 2235;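 active = inhibition above the mean inhibition of all tested compounds plus 3 SD, computed separately for each screening campaign, cut at about 15% in these data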
Target sequence (P62136 whole entry, looked up): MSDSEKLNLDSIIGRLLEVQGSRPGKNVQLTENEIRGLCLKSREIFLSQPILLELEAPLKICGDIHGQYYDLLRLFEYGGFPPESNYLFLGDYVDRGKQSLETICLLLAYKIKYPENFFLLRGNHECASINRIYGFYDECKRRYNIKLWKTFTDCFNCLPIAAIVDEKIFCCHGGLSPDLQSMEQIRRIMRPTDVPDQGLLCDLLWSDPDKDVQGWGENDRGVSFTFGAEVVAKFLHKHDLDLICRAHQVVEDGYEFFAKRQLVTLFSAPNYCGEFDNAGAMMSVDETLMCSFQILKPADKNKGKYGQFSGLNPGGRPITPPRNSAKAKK
LYPLA2 inh = blocks human lysophospholipase 2, a PME1 counter-screen; O95372; recombinant LYPLA2, FP-Rh probe fluorescence polarization; inhibition, % at 5.9 µM; 0.38% of 320,000 active; AID 2177;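 active = inhibition above the screen-wide mean plus 3 SD, limit set per campaign, cut at about 26% in these data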;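 note: 0% = LYPLA2 with DMSO and 100% = wells lacking LYPLA2 enzyme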
Fam108B inh = Fam108B inhibition, counter-screen for RBBP9 inhibitors | recombinant Fam108B, FP-Rh probe fluorescence polarization | inhibition, % at 9.51 µM | 0.33% of 300,000 active;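 active = inhibition above the screen mean inhibition plus 3 SD, computed separately per campaign, cut at about 18% in these data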;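 note: inhibitors lower polarization as less probe binds the enzyme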
Active calls of the source: *. A selection: hits, their analogues and other compounds. The true share with any hit is near 1.8%.

Results for CCOC(=O)c1cc(-c2ccccc2)n(CC2CC(c3ccc(OC)cc3)=NO2)n1 (stereo unspecified) ?
PME-1 inh: 8; LYPLA1 counter: 2; PP5 primary: 2; PP1 counter: -1; LYPLA2 inh: 0; Fam108B inh: 1

How did O=C(COC(=O)COc1ccccc1F)NCCc1ccc(F)cc1 do in these assays?
PME-1 inh: 1; LYPLA1 counter: -1; PP5 primary: 0; PP1 counter: -3; LYPLA2 inh: 8

Results for CCN(CC)c1ccc(-c2nn3c(-c4ccccc4OC)nnc3s2)cc1 ?
PME-1 inh: 28*; LYPLA1 counter: 7; PP5 primary: 8; PP1 counter: 16*; LYPLA2 inh: 11; Fam108B inh: 5

What do the screens show for `Cc1cc(C(=O)N/N=C/c2cccc([N+](=O)[O-])c2)c(C)n1-c1ccccc1`?
PME-1 inh: 29*; LYPLA1 counter: 2; PP5 primary: 5; PP1 counter: 10; LYPLA2 inh: 6; Fam108B inh: 4

What do the screens show for `Cc1nn(-c2ccccc2)c2sc(-c3n[nH]c(=S)o3)cc12`?
PME-1 inh: 39*; LYPLA1 counter: 9; PP5 primary: 4; PP1 counter: 7; LYPLA2 inh: 6; Fam108B inh: 7

Results for COC(=O)c1cccc(C#CC(NP(=O)(c2ccccc2)c2ccccc2)c2ccccc2)c1 (stereo unspecified) ?
PME-1 inh: 31*; LYPLA1 counter: -7; PP5 primary: 2; PP1 counter: 13; LYPLA2 inh: -5; Fam108B inh: -1

How did COC(=O)c1ccc(Cn2nnc3c(=O)[nH]c(C4CCN(S(=O)(=O)c5ccc(F)cc5)CC4)nc32)cc1 do in these assays?
PME-1 inh: 36*; LYPLA1 counter: 2; PP5 primary: 1; PP1 counter: 6; LYPLA2 inh: 19; Fam108B inh: -4

Results for O=C(Cn1cc(C(F)(F)F)ccc1=O)NCCc1ccc(Cl)cc1Cl ?
PME-1 inh: 3; LYPLA1 counter: 1; PP5 primary: -7; PP1 counter: -1; LYPLA2 inh: -3; Fam108B inh: 0

What do the screens show for `Cn1c2ccccc2c2cc(/C=N/NC(=O)c3ccc(O)cc3O)ccc21`?
PME-1 inh: 47*; LYPLA1 counter: -14; PP5 primary: 4; PP1 counter: -4; LYPLA2 inh: -18; Fam108B inh: 15

How did CC(C)=CCc1cc2c(=O)c3c(O)c4c(cc3oc2c(O)c1O)OC(C)C4(C)C (stereo unspecified) do in these assays?
PME-1 inh: 30*; LYPLA1 counter: -29; PP5 primary: 5; PP1 counter: 3; LYPLA2 inh: -37; Fam108B inh: -2

What do the screens show for `Cc1ccn2c(NC3CCCCC3)c(-c3cccc(-c4cccc(Cl)c4)c3)nc2c1`?
PME-1 inh: 1; LYPLA1 counter: 0; PP5 primary: 3; PP1 counter: 17*; LYPLA2 inh: 4; Fam108B inh: 1

Results for CC(C)N1CCc2c(sc(NC(=O)c3nc4ccccc4s3)c2C(N)=O)C1 ?
PME-1 inh: -1; LYPLA1 counter: -2; PP5 primary: 1; PP1 counter: 3; LYPLA2 inh: 2; Fam108B inh: 2

Results for Cc1ccc([N+](=O)[O-])cc1NC(=S)NC(=O)C(C)(C)C ?
PME-1 inh: 5; LYPLA1 counter: -1; PP5 primary: 0; PP1 counter: 5; LYPLA2 inh: 1; Fam108B inh: 6

How did COc1ccc(C(=O)NC(=S)N2CCN(c3ccc([N+](=O)[O-])cc3)CC2)cc1 do in these assays?
PME-1 inh: -1; LYPLA1 counter: -1; PP5 primary: 2; PP1 counter: 3; LYPLA2 inh: 5; Fam108B inh: 0

What do the screens show for `COc1cc(C2Nc3cccc4cccc(c34)N2)cc(OC)c1O`?
PME-1 inh: 48*; LYPLA1 counter: -15; PP5 primary: -1; PP1 counter: 36*; LYPLA2 inh: 10; Fam108B inh: 41*
